CRE-bla Fsk – Cell signaling CRE-BLA (Fsk stim). Potency, µM (top dose mostly 38.2 µM), for the others: top-dose activity change, negative = inhibition, most hits filed as activators. 71,000 tested, 2.5% active. CHO CRE-bla reporter (cAMP response element driving beta-lactamase), forskolin EC10, beta-lactamase ratio; active means well fitted activation curve with a large enough effect in the signal ratio, with a control signal flat, not every such curve was filed as active; inconclusive means small, poorly fitted or top-dose-only effect, or effect the other way, or a change in a side signal; the % refers to the signal ratio; further: % of control where 0% means no effect
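The 460nm/530nm emission ratio after CCF4 loading defined %Activity, from which AC50 values were obtained. CRE-bla CHO cells received compound dilution series together with an EC10 level of NKH 477 for 3 hours at 37 degrees Celsius.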
IkB sig inh – IkB Signaling. ABC-DLBCL IkBa-CBG/CBR dual luciferase ratio, 4 h; response scale: scaled: untreated 0%, proteasome inhibitor 100%. Potency, µM (top dose mostly 57.1 µM), for the others: at the top dose IkBa stabilization activation. 110,000 tested, 0.04% active; active means well fitted curve in the direction sought with a large enough effect in the signal ratio, not every such curve was filed as active; inconclusive means small, poorly fitted or top-dose-only effect, or a change in a side signal; the % refers to the signal ratio;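 further: the direction sought is a rising ratio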
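Luminescence ratio of IκBα-fused green versus native red beetle luciferase in OCI-Ly3 cells, 4 h post-doxycycline with compound; red signal alone, scaled from basal (0%) to zero light (-100%), flagged nonspecific or cytotoxic effects.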
Imprint erasure – qHTS Assay for Compounds that Induce Erasure of Genomic Imprints; mouse ES Peg3-LacZ reporter, beta-gal luminescence, 40 h; Potency, µM (top dose mostly 60.7 µM), without a hit: top-dose activity change, positive = activation, usual class: activators; 110,000 tested, 0.02% active; AID 1948, 2009
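Gelatin-coated wells received 300 freshly trypsinized female ES cells with a Peg3LacZ-Neo reporter on the maternal allele, then incubated 40 hours at 37C. BetaGlo was added for 5 minutes at room temperature before a single luminescence read.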
p53ts 39C kill – qHTS Screen for Compounds that Selectively Target Cancer Cells with p53 Mutations: Cytotoxicity of p53ts Cells at the Nonpermissive Temperature; Potency, µM (titrated, usually from 46.1 µM), without a hit: at the top dose activity change, negative = cell killing, actives largely listed as cytotoxic; 130,000 tested, 1.5% active; H1299-p53A138V viability at 39C, ATP luminescence, 24 h; further: on the % scale 0 is the no-effect control and ±100 the full control effect; nearly all actives have a fitted effect of over 55% in size
p53ts 32C kill – qHTS Screen for Compounds that Selectively Target Cancer Cells with p53 Mutations: Cytotoxicity of p53ts Cells at the Permissive Temperature | H1299-p53A138V at 32C, ATP luminescence viability, 24 h | Potency, µM (titrated, usually from 46.1 µM), for the others: top-dose activity change, negative = cytotoxicity, actives largely listed as cytotoxic | 130,000 tested, 0.93% active;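 further: 0% = DMSO and -100% = full killing by reference compound; nearly all actives have a fitted effect of over 55% in size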
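ATP-content luminescence (ATPlite) read-out after 24 h compound exposure at 32C in H1299-p53A138V cells (600/well). Tested up to 46 uM. Normalized to DMSO (0%) and 100 uM tamoxifen (100% killing); Hill-fit AC50.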
Numbers without * were called inactive; ? = inconclusive; nt = no result shown; ! = a repeat was not active; [ ] = remark or other dose. In the library only some 3% were active in any assay of this set; here they are far more common. Unless noted, the call rests on the fitted dose curve; in most records, active means well fitted curve in the direction sought with a large enough effect; inconclusive means small, poorly fitted or top-dose-only effect, or another doubt; inactive means no such curve, though single readings can be large; an effect the other way counts as inactive or inconclusive. Potency means the concentration at half of the fitted maximal effect.

SMILES	CRE-bla Fsk	IkB sig inh	Imprint erasure	p53ts 39C kill	p53ts 32C kill
COc1ccccc1N1CCN(C(=O)c2cc3c(=O)n(C)c4ccccc4c3s2)CC1	nt	?	20.0%[10.9 µM]	8.1%	3.5%
COc1ccc(-n2ccn(CC(=O)Nc3ccccc3C(F)(F)F)c(=O)c2=O)cc1OC	nt	0.3%	-16.1%[10.9 µM]	3.1%	-3.2%
Oc1ccccc1-c1cc(-c2ccc3c(c2)OCCO3)n[nH]1	-9.9%	?	-86.1%	?	12.6µM*
CCc1noc(-c2ccc(N3CCC(C)CC3)c([N+](=O)[O-])c2)n1	nt	-1.7%	-13.2%[10.9 µM]	-7.9%	-3.9%
c1coc(Cn2c(SCc3nc4ccccc4[nH]3)nnc2-c2cccs2)c1	-5.2%	1.3%	-4.1%	7.5%	-1.8%
COCCn1c(=O)c(-c2ccc(Cl)cc2)nc2cncnc21	10µM*	4.4%[11.4 µM]	nt	-1.1%	-4.0%
CC(=O)c1cccc(NC(=O)c2nc3ccccc3n(C)c2=O)c1	nt	?	-44.9%[10.9 µM]	1.58µM*	2.24µM*
CCCC(=O)Oc1c(Sc2ccc(C)cc2)c(C)nn1-c1ccccc1	nt	17.1%	16.1%[10.9 µM]	-19.7%	-0.9%
CC1=CC(C)(C)Nc2ccc(OC(=O)CN3C(=O)CCC3=O)cc21	nt	nt	nt	15.8µM*	?
Cc1cccc(N2CCN(C(=O)c3cccn4c(=O)c5cc(Cl)ccc5nc34)CC2C)c1 (centres undefined)	nt	3.6%	-8.9%[10.9 µM]	-23.7%	11.9%
COCCOC(=O)c1[nH]c2c(c1C)C(=O)CC(c1ccc(F)cc1)C2 (centres undefined)	3.3%	-1.3%	-25.2%	-2.7%	9.6%
CCCc1cc(C(N)=O)c(NC(=O)c2cc(C)on2)s1	4.1%	-3.4%	-22.2%	4.4%	11.4%
Cc1ccc(Sc2ccc(N3CCC(C(=O)Nc4cc(C)cc(C)c4)CC3)nn2)cc1	nt	?	-1.1%[10.9 µM]	12.6µM*	?
CCOc1cccc(C(=O)Nc2nc3c(s2)CC(C(C)(C)C)CC3)c1 (centres undefined)	nt	-1.6%	-20.2%[10.9 µM]	-8.7%	-14.3%
COc1ccc(N(Cc2ccccc2)C(=O)c2nc(SC)ncc2Cl)cc1	nt	?	-11.7%[10.9 µM]	-14.0%	3.4%
CSc1nn(Cc2ccccc2C)c(NC(C)=O)c1S(=O)(=O)c1ccc(C)cc1	nt	?	-9.5%[10.9 µM]	-7.6%	1.3%
Oc1ccc(Nc2nc3ccccc3n3cnnc23)cc1	nt	0.3%	0.0%[10.9 µM]	-14.7%	2.9%
CCC1CCCCN1S(=O)(=O)c1ccc(C(=O)Nc2nnc(-c3cccs3)o2)cc1 (centres undefined)	?	3.4%	-26.4%	15.8µM*	1.9%
CCOc1ccc(Cc2nccc3cc(OCC)c(OCC)cc23)cc1OCC	1.26µM*	1.9%[25.6 µM]	-14.0%	4.4%	16.7%
COC(=O)c1c(-c2ccc(F)cc2)csc1NC(=O)c1ccco1	0.398µM*	-2.3%	-9.8%	-9.9%	-5.5%
CCN1C(=O)c2cccc3c(S(=O)(=O)Nc4ncccc4C)ccc1c23	5.01µM*	2.2%	-13.6%	-21.0%	-1.0%
Cc1cccc(CCNC(=O)c2ccc3c(c2)nc2n3CCOC2)c1	nt	-1.2%	-3.0%[10.9 µM]	12.6µM*	?
CSCCC(NS(=O)(=O)c1ccc2c(c1)oc(=O)n2C)C(=O)N1CCN(c2cc(C)ccc2C)CC1 (centres undefined)	nt	1.8%	-5.0%[10.9 µM]	11.6%	12.0%
COC(=O)c1c(-c2cccs2)csc1NC(=O)c1ccc(C)cc1	nt	-1.8%	-11.6%[10.9 µM]	13.1%	-6.6%
Cc1cc(Nc2cccc(C(F)(F)F)c2)ncn1	nt	-0.8%	-2.2%[10.9 µM]	-9.8%	-13.2%
SMILES	CRE-bla Fsk	IkB sig inh	Imprint erasure	p53ts 39C kill	p53ts 32C kill
COc1cccc(Cn2c(CNC(=O)C(C)C)nc3cccnc32)c1	nt	1.4%	8.5%[10.9 µM]	-14.6%	3.4%
O=C(Nc1nc2c(F)cccc2s1)c1ccc2c(c1)OCCO2	nt	?	-29.8%[10.9 µM]	5.01µM*	10µM*
CCc1ccc(Nc2nc(N)nc(CSc3nc4ccccc4s3)n2)cc1	nt	?	-8.3%[10.9 µM]	?	?
Cc1cccc(NC(=O)C2CCCN(c3nc4ccccc4s3)C2)c1C (centres undefined)	nt	?	-5.5%[10.9 µM]	-15.9%	12.2%
Cc1ccc(CSc2nc3cccnc3n2Cc2ccc(C(=O)NCc3ccco3)cc2)cc1	nt	nt	nt	nt	5.62µM*
COCCN(CCOC)c1nc(C)nc2c1nc(-c1ccccc1)n2CCN1CCOCC1	12.6µM*	nt	-0.8%	-4.6%	0.9%
CCS(=O)(=O)c1ncc(Cl)c(C(=O)N(Cc2ccccc2)c2ccc(OC)cc2)n1	nt	?	-39.1%[10.9 µM]	5.01µM*	20µM*
Cc1cc(NCCOCCO)n2ncc(-c3ccc(Cl)cc3)c2n1	7.94µM*	0.5%	-14.6%	?	?
CN(C)c1ncc2nc(CCc3ccccc3)c(=O)n(-c3ccccc3)c2n1	5.01µM*	-3.8%[11.4 µM]	nt	-2.1%	4.1%
Cn1c(=O)c2c(nc(N3CCCCC3)n2CCSc2nc3ccccc3s2)n(C)c1=O	1.6%	-0.4%	-4.6%	7.4%	-1.4%
CCOC(=O)c1ccc(NC(=O)c2nc(S(=O)(=O)Cc3ccccc3)ncc2Cl)cc1	nt	-1.9%	-39.9%[10.9 µM]	12.6µM*	-10.7%
CCOC(=O)Cc1c(C)nc2c(-c3ccccc3)c(C)nn2c1C	nt	nt	nt	8.7%	7.8%
C/C=C/Cn1c(SCCCc2ccccc2)nc2c1c(=O)[nH]c(=O)n2C	?	?	-15.3%	31.3%	15.9%
CC1CCN(C(=O)COC(=O)c2n[nH]c3ccccc23)CC1	-2.8%	7.9%	-42.2%	10µM*	?
Cc1cccc(Cn2ccn(Cc3ccc(Cl)cc3)c(=O)c2=O)c1	nt	?	8.4%[10.9 µM]	31.6µM*	?
Cn1c(=O)c2cc(C(=O)NC3CCCCCC3)sc2c2ccccc21	nt	0.7%	-9.6%[10.9 µM]	7.94µM*	?
Cc1cccc2c1N(CCOc1ccc(C(C)(C)C)cc1)C(=O)C2=O	nt	nt	nt	3.8%	nt
CCN1C(=O)c2cccc3c(NC(=O)c4ccc5c(c4)OCCO5)ccc1c23	2.51µM*	-1.2%	-11.0%	-2.8%	3.0%
Cc1cccc(-c2nnc(SCc3nc4ccccc4[nH]3)n2Cc2ccco2)c1	2.51µM*	?	-13.3%	25.0%	0.8%
CCOC(=O)c1[nH]c(CSc2nnnn2-c2ccccc2C)c(C(=O)OCC)c1C	2.51µM*	0.0%	-17.3%	-7.1%	-0.6%
Cc1ccc(N2CCN(C(=O)c3cn(C)c4ccc(S(=O)(=O)N5CCCC5)cc4c3=O)CC2C)cc1 (centres undefined)	nt	-2.3%	17.7%[10.9 µM]	3.8%	6.0%
COc1ccccc1NC(=O)N(Cc1ccc2c(c1)OCO2)Cc1nc2ccccc2c(=O)[nH]1	?	5.1%	6.3%	-8.8%	1.9%
O=C(Nc1ccc2c(c1)OCO2)C1CCCN(c2nc3ccccc3s2)C1 (centres undefined)	?	?	-73.2%	?	20µM*
NCCc1ccc(O)c(O)c1	1.4%	-1.0%	-40.6%	?	12.6µM*!
COc1cc2c(cc1OC)C(COc1cc(C)cc(C)c1)N(C(=O)C(C)(C)C)CC2 (centres undefined)	nt	?	-14.6%[10.9 µM]	-29.1%	19.0%
CCCCSc1nc2c(c(=O)[nH]c(=O)n2C)n1CCc1ccccc1	10µM*	4.5%	5.0%	?	-3.9%

Source: PubChem BioAssay (National Center for Advancing Translational Sciences (NCATS))
